This is a sample that favours compounds with a hit; in the whole collection about 21% have one here.
Pf growth 48h = inhibits P. falciparum growth in the first generation, 48 h. Potency, µM (titrated, usually from 28.7 µM), inactives show at the highest dose activity change, negative = inhibition, hits mostly inhibitors. hit rate 5.9% among 310,000. P. falciparum luciferase growth in erythrocytes, 48 h; also: potency is read from the fitted curve at half-maximal effect; % is scaled to controls: 0 for no effect and ±100 for the full control effect
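A one-generation exposure of luciferase-tagged malaria parasites in RPMI 1640/Albumax erythrocyte culture, 37 C and 5% CO2. Inhibition is inferred from decreased luminescence after adding detection reagent.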
Pf growth 96h = inhibits malaria parasite growth, 96 h; hit rate 6.9% among 320,000; P. falciparum luciferase reporter growth, 96 h; Potency, µM (doses to about 28.7 µM), without a hit: top-dose activity change, negative = inhibition, actives largely listed as inhibitors; AID 504834; also: potency is read from the fitted curve at half-maximal effect; % is scaled to controls: 0 for no effect and ±100 for the full control effect
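Compounds incubated with erythrocytes infected by luciferase-expressing P. falciparum (2% hematocrit, 0.05% parasitemia final) for 96 hours, 37 C in 5% CO2. Growth inhibition scored as decreased luciferase luminescence.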
NS1 function inh = influenza NS1 inhibition; hit rate 0.4% among 270,000; Potency, µM (series often up to 46.1 µM), for the others: at the highest dose activity, positive = more growth; calls by dose curve; also: potency is read from the fitted curve at half-maximal effect; actives are rising curves; nearly all actives have a fitted effect of over 50% in size
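Growth recovery, yeast-based: influenza A NS1 expressed in S. cerevisiae causes slow growth, and suppressors are detected by OD600. The parent strain without NS1 is used as positive control.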
Shiga toxin inh = blocks Shiga toxin action in Vero cells; inhibition, % at 38.7 µM; Vero cells, Shiga toxin protein synthesis inhibition reporter; hit rate 9.2% among 290,000; in the data active = inhibition mostly above about 28%, no sharp cut-off; inactive = mostly below about 43%; also: 0% is about no effect
Cycloheximide cs = counter-screen hit for Shiga toxin inhibitors, cycloheximide; max response, %; AID 2314; cell reporter, cycloheximide protein synthesis inhibition counterscreen; hit rate 12% among 300,000; in the data active = max response mostly above about 13%, no sharp cut-off; inactive = mostly below about 14%; also: read at 38.3 µM for the half of the compounds with a filed dose; 0% is about no effect
Flu NS1 inh = validation of influenza NS1 protein function inhibitors. shares compounds with NS1 function inh. influenza NS1 function cell assay, 15-point titration. activity change, negative = inhibition, % at 32.9 µM. 1,400 tested, under 10 active. AID 492980; calls by dose curve; also: 0% is about no effect
PR8 titer = reduces influenza A/PR/8/34 replication in MDCK cells; shares compounds with NS1 function inh; MDCK infected influenza A/PR/8/34, virus titer TCID50; active compounds read low; virus titer (log TCID50), log10 TCID50 at 5 µM; hit rate 30% among 95; call rule not given here
An asterisk follows results filed as active; ? = inconclusive; / = no result shown. Unless noted, calls follow the shape of the dose curve; as a rule, active = well fitted inhibition curve with a large enough effect; inconclusive = small, poorly fitted or top-dose-only effect, or another doubt; inactive = no such curve, though single readings can be large or run the other way.

SMILES	Pf growth 48h	Pf growth 96h	NS1 function inh	Shiga toxin inh	Cycloheximide cs	Flu NS1 inh	others
COC(=O)c1c(C)oc2ccc(N(C(=O)c3ccncc3)S(=O)(=O)c3ccc4ccccc4c3)cc12	3%	0%	11µM*	12	-3	3
CC1Oc2ccccc2N(CC(=O)N2CCCCC2)C1=O (configuration not stated)	?	32%	10µM*	-5	-5	9
CCCCCC(C)NC(=S)NC(=O)c1cc(S(=O)(=O)N2CCOCC2)ccc1C (configuration not stated)	?	12µM*	20µM*	-7	-3	-37
Cc1ccccc1N=C1SC(CC(=O)Nc2ccc3ccccc3c2)C(=O)N1Cc1ccccn1 (configuration not stated)	1.2µM*	3.7µM*	14µM*	48	29*	-13
O=C(COc1ccccc1Cl)N1CCN(c2ccc([N+](=O)[O-])c(N3CCCCC3)c2)CC1	?	?	?	8	0	-17
O=c1[nH]c(C2CCCN(S(=O)(=O)c3ccc(F)cc3)C2)nc2c1nnn2Cc1ccc(F)cc1 (configuration not stated)	?	14%	?	20	-3	-5
CN(C)C(=O)c1ccc(N/C=C(\C=O)c2nc3ccccc3o2)cc1	24%	1%	-1%	54	4	/
COC(=O)c1nnn(-c2cc(Cl)cc(Cl)c2)c1C(=O)OC	30%	29%	-2%	-4	-3	/
CCCc1cc(=O)oc2cc(OCC(=O)N3CCC(C(=O)O)(c4ccccc4)CC3)ccc12	?	?	11µM*	-3	-5	?
Cc1c(C(=O)Nc2c3c(nn2C(C)(C)C)CS(=O)(=O)C3)cccc1[N+](=O)[O-]	18%	?	-3%	-4	-2	/
O=C(COc1ccc(Cl)cc1)N1CCN(c2ccc([N+](=O)[O-])c(N3CCCCC3)c2)CC1	?	10µM*	11µM*	13	-2	?
COc1ccc(S(=O)(=O)N2CCCCC2)cc1NS(=O)(=O)c1cc(Cl)ccc1Cl	-2%	-1%	22µM*	5	5	49	PR8 titer=8.5
O=C(NC1CCCCC1NC(=O)c1cccs1)c1cccs1 (configuration not stated)	-5%	?	7%	-6	1	/
Cc1ccccc1N(C(=O)c1ccccn1)C(C(=O)NCc1ccccc1)c1cccnc1 (configuration not stated)	-8%	-14%	11%	-9	-2	/
Cn1cnnc1SCC(=O)N1N=C2/C(=C/c3ccco3)CCCC2C1c1ccco1 (configuration not stated)	?	10µM*	3.5µM*	6	10	2
Cc1cc(C(=O)Nc2nnc(-c3ccccc3)s2)no1	?	0%	?	15	11	?
NC(=O)NC(=O)COC(=O)c1ccc(Cl)c(S(=O)(=O)N(Cc2ccccc2)c2ccc(Cl)cc2)c1	?	0%	11µM*	5	-4	-20
C[C@@H](C(=O)Nc1ccc2ccccc2c1)[C@H]1C[C@]1(C)[C@H](NC(=O)c1cccnc1)c1ccccc1	5.2µM*	5.2µM*	14µM*	-15	-6	-3	PR8 titer=8
CC[C@@H]1/C=C(\C)C[C@H](C)C[C@H](OC)[C@H]2O[C@@](O)(C(=O)C(=O)N3CCCC[C@H]3C(=O)O[C@H](/C(C)=C/[C@@H]3CC[C@@H](O)[C@H](OC)C3)[C@H](C)[C@@H](O)CC1=O)[C@H](C)C[C@@H]2OC	/	/	/	-12	-4	/
O=C(Nc1cccc(F)c1)c1ccccc1-c1ccccc1	1%	0%	-13%	3	-2	/
COc1ccc(Oc2nc(C)cc(C)c2C#N)cc1	?	/	?	-6	-6	-1
CC(C)(C)NC(=O)c1ccc(C(=O)NC(C)(C)C)cc1	11%	59%	9%	2	-2	/
CSc1ncc(CO)n1Cc1ccccc1	-10%	?	/	-13	8	/
CC(C)C(=O)Nc1cc2c3c(c1)CCC(=O)N3CCC2	14%	33%	7%	-11	7	/
Cc1ccnc(NC(=O)CCC(=O)N(CC(=O)NC2CCCCC2)c2ccc3c(c2)OCO3)c1	-10%	-12%	22µM*	34	8	-9
SMILES	Pf growth 48h	Pf growth 96h	NS1 function inh	Shiga toxin inh	Cycloheximide cs	Flu NS1 inh	others
Cc1ccc(N2CC(C(=O)NCCS(=O)(=O)N3CCN(c4ccccc4F)CC3)CC2=O)cc1 (configuration not stated)	13%	?	-7%	-4	14	/
CCOC(=O)C1=C(C)N(CCCCCC(=O)O)C(=O)NC1c1ccccc1Cl (configuration not stated)	4%	-30%	?	17	-3	14
CCCCc1ccc(NC(=O)CSC2=C(C#N)C(c3ccco3)C3=C(CCCC3=O)N2)cc1 (configuration not stated)	1.9µM*	?	20µM*	-3	19*	?
CC(C)(C)OC(=O)N[C@@H](CC(=O)OCc1ccccc1)C(=O)O	23%	?	/	10	-2	/
Cn1c(N)c(C(=O)COC(=O)c2cc(C3CC3)nc3ccccc23)c(=O)n(Cc2ccccc2)c1=O	-9%	?	11µM*	-21	-4	10
COc1cccc2c(=O)c(C(=O)NCc3cccs3)c[nH]c12	31%	3%	1.4µM*	76*	53*	-4
O=C(NCc1nnc(SCC(=O)N2CCc3ccccc32)o1)c1ccco1	-1%	?	/	-20	-7	/
O=c1oc2ccccc2c(Nc2ccccc2O)c1[N+](=O)[O-]	?	-23%	-46%	-20	6	/
CCC(C(=O)O/N=C(\N)c1ccc(C)cc1)c1ccccc1 (configuration not stated)	/	55%	3%	21	14	/
CCCn1c(CCNc2nc(-c3ccc(Cl)c([N+](=O)[O-])c3)cs2)nc2cc(Cl)c(Cl)cc21	2%	34%	8.9µM*	4	4	37	PR8 titer=8
COc1cccc(C(=O)NNC(=O)C(=O)Nc2ccc(OC)cc2OC)c1	12%	246%	3%	13	5	/
CCNC(=O)C(=O)Nc1ccc([N+](=O)[O-])cc1	45%	?	/	-1	5	/
COCCN(C(=O)c1oc2ccccc2c1COC)c1c(N)n(CC(C)C)c(=O)[nH]c1=O	-1%	-10%	/	/	/	/
O=C1CSC(=S)N1/N=C/c1cccnc1	-1%	20%	1.1µM*	-9	-2	27
COc1cccc(NC(=O)CC2S/C(=N\S(=O)(=O)c3ccccc3)N(c3ccccc3)C2=O)c1 (configuration not stated)	24%	20%	10µM*	-4	-3	20
OC(Cc1nc2ccccc2[nH]1)c1ccccc1Cl (configuration not stated)	-2%	?	0.28µM*	107*	49*	-29
CN1CCN(CCCNC(=O)c2ccc3c(c2)N(Cc2ccc(F)cc2)CCS3)CC1	?	10µM*	2.8µM*	-21	-9	-5

From PubChem
